IMPase Li cell – qHTS Assay for Identifying the Cell-Membrane Permeable IMPase Inhibitors: Potentiation with Lithium | CHO-M1 cells, IP1 TR-FRET (IP-One), carbachol + lithium | Potency, µM (doses to about 59.4 µM), inactives show at the top dose activity, negative = IMPase inhibition, hits mostly inhibitors | hit rate 0.35% among 210,000 | AID 1457, 2008;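 note: IP1 builds up when IMPase is blocked and the TR-FRET signal falls; potency is the fitted concentration of half-maximal effect; plate controls were basal vehicle for no effect and high inhibitor control for full effect; nearly all actives have a fitted effect of over 50% in size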
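IP1 accumulation measured by competitive TR-FRET in lysed CHO-M1 cells after 30 min compound exposure at 37C, with a small lithium addition to potentiate weak responses. Hill-equation AC50 from ratio and donor-channel data.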
ALOX12 inhib – qHTS Assay for Inhibitors of 12-hLO (12-human lipoxygenase); purified 12-hLO, xylenol orange hydroperoxide absorbance; Polyunsaturated fatty acid lipoxygenase ALOX12 (Homo sapiens), P18054; Potency, µM (series often up to 57.1 µM), inactives show at the highest dose activity change, negative = inhibition, usual class: inhibitors; hit rate 0.12% among 150,000; note: potency is the fitted concentration of half-maximal effect; nearly all actives have a fitted effect of over 55% in size
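Purified human 12hLO (150 nM), preincubated 15 min with compound, then 40 uM arachidonic acid for 30 min, room temperature, Hepes pH 7.0 with 0.01% Triton X-100. Hydroperoxide detected by ferrous iron/xylenol orange; 573/405 nm absorbance ratio gives reaction progress.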
15-hLO-2 inh – qHTS Assay for Inhibitors of 15-hLO-2 (15-human lipoxygenase 2). hit rate 0.56% among 110,000. AID 881, 2007. purified 15hLO-2, xylenol orange hydroperoxide absorbance. Potency, µM (top dose mostly 57.1 µM), for the others: top-dose activity change, negative = inhibition, usual class: inhibitors. Polyunsaturated fatty acid lipoxygenase ALOX15B (Homo sapiens), O15296; note: potency is the fitted concentration of half-maximal effect; nearly all actives have a fitted effect of over 60% in size
Target sequence (O15296 whole entry, looked up): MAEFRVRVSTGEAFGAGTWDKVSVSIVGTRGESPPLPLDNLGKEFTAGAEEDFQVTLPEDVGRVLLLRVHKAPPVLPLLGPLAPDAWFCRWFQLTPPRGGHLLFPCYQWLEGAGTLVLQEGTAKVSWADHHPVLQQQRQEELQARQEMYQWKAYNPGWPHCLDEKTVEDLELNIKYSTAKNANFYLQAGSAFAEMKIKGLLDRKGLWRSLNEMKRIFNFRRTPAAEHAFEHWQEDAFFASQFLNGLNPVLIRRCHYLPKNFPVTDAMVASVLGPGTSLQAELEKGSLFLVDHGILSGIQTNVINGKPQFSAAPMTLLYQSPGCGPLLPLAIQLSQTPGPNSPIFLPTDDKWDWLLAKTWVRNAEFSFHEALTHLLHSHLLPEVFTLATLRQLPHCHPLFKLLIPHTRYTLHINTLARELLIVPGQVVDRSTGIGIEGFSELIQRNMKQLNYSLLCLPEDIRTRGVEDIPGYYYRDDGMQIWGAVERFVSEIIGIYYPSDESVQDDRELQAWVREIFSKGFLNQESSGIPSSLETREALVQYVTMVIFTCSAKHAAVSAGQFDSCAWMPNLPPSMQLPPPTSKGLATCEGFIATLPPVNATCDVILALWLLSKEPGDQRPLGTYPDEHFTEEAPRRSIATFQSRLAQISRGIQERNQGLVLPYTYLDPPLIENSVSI
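Screening format was qHTS against 50 nM purified 15hLO-2 in Hepes pH 7.5 with detergent. Activity follows hydroperoxide formation from 45 uM arachidonic acid, measured as 573:405 nm absorbance ratio of the ferric-xylenol orange complex.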
IMPase cell inh – qHTS Assay for Identifying the Cell-Membrane Permeable IMPase Inhibitors; CHO-M1 cells, IP1 accumulation, HTRF TR-FRET ratio; 120,000 tested, under 10 active; inhibition (IP1 accumulation), % at 46.1 µM; active = well fitted curve in the direction sought with a large enough effect in the signal ratio, not every such curve was filed as active; inconclusive = small, poorly fitted or top-dose-only effect, or a change in a side signal; inactive = no such curve, though single readings can be large or run the other way; the % refers to the signal ratio;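 note: cells stimulated with carbachol in lithium chloride buffer; plate controls were DMSO basal wells for no effect and reference inhibitor wells for full effect; higher means more IMPase inhibition seen as more IP1 and lower FRET ratio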
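CHO-M1 cells (CHO stably expressing M1 receptor), compound up to 46 uM final, stimulated with carbachol (50 uM as added) in buffer with 50mM LiCl, pH 7.4, 30 min at 37C. Cytosolic IP1 read by TR-FRET; AC50 from Hill fits.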
* = called active by the depositor; ? = inconclusive; / = not tested or not shown; [ ] = dose if it differs, or a comment. The sample as a whole holds a higher share of hits than the screen did. Unless noted, calls come from the whole dose curve; as a rule, active = well fitted curve in the direction sought with a large enough effect; inconclusive = small, poorly fitted or top-dose-only effect, or another doubt; inactive = no such curve, though single readings can be large; an effect the other way counts as inactive or inconclusive. Unless noted, % is set by controls: 0 for no effect and ±100 for the full control effect.

SMILES | IMPase Li cell | ALOX12 inhib | 15-hLO-2 inh | IMPase cell inh
CCOc1ccc(/C(O)=C2/C(=O)C(=O)N(CCOCCO)C2c2cccnc2)cc1 (centres undefined) | 11.2µM* | -9.8% | 4.6% | ?
Cc1csc(NC(=O)c2cc3c(s2)CCC3)n1 | -1.8%[38.3 µM] | -18.2% | 23.7% | 5.7
Cc1nc(NC(=O)COC(=O)c2ccc(S(=O)(=O)N3CCc4ccccc4C3)cc2)c(Cl)cc1Cl | 10µM* | / | / | /
COCCOC(=O)c1c(C)nc(SCC(=O)Nc2ccc(OC)cc2)c(C#N)c1-c1ccco1 | 14.8%[38.3 µM] | 8.3% | -7.3% | 5.3
CC(=O)Nc1cccc(NC(=O)c2cc(-c3cccnc3)nc3ccc(Br)cc23)c1 | 11.2µM* | 7.3% | 11.1% | -19.6
C=Cc1c(C)/c2[n-]/c1=C\c1[n-]c(c(CC)c1C)/C=c1\[n-]c3c(c1C)C(=O)C(C(=O)[O-])C=3c1[n-]c(c(C)c1CCC(=O)[O-])\C=2.[Cu].[Na+].[Na+] (centres undefined) | 68.3% | ? | 7.94µM* | /
Cc1ccc(C(=O)Nc2nnc(-c3ccc(C(C)(C)C)cc3)s2)cc1 | 3.55µM* | -1.0% | -6.8% | ?
CCOc1ccccc1N1CSC2=C(C#N)C(c3c(OC)ccc4ccccc34)CC(=O)N2C1 (centres undefined) | 15.2%[38.3 µM] | ? | 10µM* | 3.3
Cn1c(C(=O)OCC(=O)NCc2cccs2)cc2sccc21 | 14.1µM* | -2.1% | 1.8% | ?
CNC(=O)COc1ccc(NC(=O)CCn2nc(-c3ccc(C)cc3)c3ccccc3c2=O)cc1 | / | / | / | 12.4
CCOc1ccc(/C(O)=C2/C(=O)C(=O)N(CCOCCO)C2c2ccccc2)cc1 (centres undefined) | 11.2µM* | -4.7% | 4.2% | ?
COc1ccc(-c2nc3cnc(OCc4ccccc4)nc3n(CCC#N)c2=O)cc1 | 22.4µM* | / | -1.1% | /
CCCCc1nc2c(c3c1C[C@H](C)OC3)CN(S(=O)(=O)c1ccc(NC(C)=O)cc1)CC2 | 6.8% | 3.5%[11.4 µM] | / | /
N#Cc1c(-c2ccco2)nc(SCC(=O)Nc2cccc(Cl)c2)[nH]c1=O | 10µM* | -13.4% | -19.4% | ?
CCCCSc1cnn(-c2ccccc2)c(=O)c1SCCCC | -23.8% | -2.5% | / | ?
CC(=O)CSc1nc(-c2cccs2)c(C#N)c(=O)[nH]1 | 7.94µM* | / | / | /
C=CC(C1=CC(=O)C(OC)=CC1=O)c1ccc(OC)cc1 (centres undefined) | 12.3% | ? | ? | /
N#Cc1cc(-c2ccc(Cl)cc2)cnc1Sc1ccc(F)cc1 | 25.1µM* | -1.1% | -0.6% | -0.3
CC(C)c1ccc(O)c(O)c(=O)c1 (tested in a mixture with another compound) | -6.8% | ? | 3.98µM* | /
Cc1ccc(CNC(=O)C2CCC(CNc3nc(=S)[nH]c4ccccc34)CC2)cc1 (centres undefined) | 9.6% | / | / | /
COC(=O)c1sc(N2C(=O)C(O)=C(C(=O)c3ccc(C)o3)C2c2ccc(F)cc2)nc1C (centres undefined) | 7.94µM* | -5.8% | ? | ?
S=c1nc[nH]c2c1sc1nc(N3CCOCC3)c3c(c12)CCCC3 | 11.2µM* | / | / | /
Cc1ccccc1C(=O)Nc1cccc(NC(=O)c2ccc(C(C)(C)C)cc2)c1 | / | / | / | -2.2
Cc1cc(SCCC(=O)O)nc2ccccc12 | 11.2µM* | 0.8% | -3.7% | ?
Cc1cccc(NC(=S)/N=C(\N)Nc2nc(C)c3ccccc3n2)c1 | ? | 7.94µM* | / | /
SMILES | IMPase Li cell | ALOX12 inhib | 15-hLO-2 inh | IMPase cell inh
Cc1ccc(S(=O)(=O)Oc2ccc(N=Nc3ccc(-c4ccc(N=Nc5c(O)ccc6cc(S(=O)(=O)O)cc(S(=O)(=O)O)c56)c(C)c4)cc3C)cc2)cc1 | -0.3% | ? | 3.16µM* | /
COc1ccc(C2=Nc3cccc4cccc(c34)N2)cc1 | 11.1%[38.3 µM] | 11.4% | 53.1% | -0.2
COc1ccc(OC)c2c(=S)c3ccccc3[nH]c12 | 34.0% | 25.1µM* | -6.6% | 31.3
CN(C)C(=O)CN1CCN(c2nc3nonc3nc2N2CCCCC2)CC1 | 2.1% | / | / | /
CCCCC[C@H](O)/C=C/C=C\C/C=C\CCCCCCC(=O)O | 5.9% | 1.3% | / | /
COc1ccc(OC)c(/C=C/C(=O)NC2=NCCS2)c1 | 11.2µM* | / | / | /
CCOC(=O)N1CCN(C(=O)c2ccc3c(=O)n(Cc4ccc(Cl)cc4)c(=S)[nH]c3c2)CC1 | 7.0%[38.3 µM] | -10.3% | -8.5% | -3.7
N#Cc1ccc(CN2CC[C@@]3(CCCN(C(=O)c4ccco4)C3)C2)cc1 | 20.0% | -5.8% | 6.9% | /
N#C/C(=C\c1ccc(O)c(O)c1)C(=O)NCCCCc1ccccc1 | 32.0% | ? | 15.8µM* | 2.4
O=C(COC(=O)c1ccc(Cl)c(S(=O)(=O)N2CCc3ccccc3C2)c1)Nc1ncc(Cl)cc1Cl | -3.9% | -6.8% | / | /
CCc1ccc(N2CSC3=C(C#N)C(c4cccs4)CC(=O)N3C2)cc1 (centres undefined) | -13.5%[38.3 µM] | ? | 20µM* | -27.7
N#Cc1nc(-c2cccc3ccccc23)oc1NCCN1CCCCC1 | 11.2µM* | -5.3% | 33.2% | -29.6
c1cncc(-c2cccnc2)c1 | 14.1µM* | 0.4% | / | -1.6
COc1ccc(N2CSC3=C(C#N)C(c4cc(OC)ccc4OC)CC(=O)N3C2)c(OC)c1 (centres undefined) | 9.8%[38.3 µM] | ? | 10µM* | -0.6
Cc1cc(C(N)=O)c2cc(Br)ccc2n1 | 10.7%[38.3 µM] | 5.0% | 3.8% | -7.6
CCOC(=O)Cc1csc(NC(=O)NC2(C(F)(F)F)Oc3cc(Cl)c(Cl)cc3O2)n1 | 11.7%[38.3 µM] | ? | 10µM* | -2.4
N#C/C(=C\c1ccc(O)c(O)c1)C(=O)NCCc1ccccc1 | 41.0% | ? | -24.5% | 16.4
COC(=O)C1(C(=O)OC)CC(CO)C(=O)[C@H]1c1ccccc1 (some centres undefined) | 16.6% | 1.0% | / | /
CC1(C)[C@@H]2CC[C@]1(C)[C@@H](OC(=O)/C=C\c1ccccc1)C2 | 0.4% | -4.7%[11.4 µM] | -0.9%[11.4 µM] | /
CCN1CCN(c2nc3ccccc3nc2C(C#N)S(=O)(=O)c2ccc(C)cc2)CC1 (centres undefined) | 18.5%[38.3 µM] | 0.3% | -9.9% | -6.4
N#Cc1cc(C#N)c(N2CCN(c3ccccn3)CC2)nc1N | 28.2µM* | 0.4% | -4.7% | 1.1
Cn1cnc([N+](=O)[O-])c1SCC(=O)O | -4.1% | 2.4%[11.4 µM] | 1.0%[11.4 µM] | /
COc1ccc(-c2c3c([nH]c(=S)c2C#N)CCC3)cc1 | 7.94µM* | -10.1% | 1.4%[2.29 µM] | ?
OC[C@@H]1O[C@@H](n2cnc3cncnc32)[C@@H](O)[C@H]1O | / | 3.0% | 7.9% | -7.4
Nc1ccc(N2CCN(c3ccc(F)cc3)CC2)cc1 | 4.1% | / | / | /
CNC(=O)[C@@H]1O[C@@H](n2cnc3c(N)ncnc32)[C@@H](O)[C@H]1O | / | 1.1% | -5.2% | -8.9
